{"source": "PubChem BioAssay (EPA / NIEHS)", "note": "Active and inactive are the calls of the source. How the source made its calls: active means hit-call score of the fitted dose curve at least 0.9, where 1 is the maximum; inactive means score below 0.9."}
{"target": "Paired box protein Pax-6 (Homo sapiens) (UniProt P26367)", "sequence (P26367 whole entry, looked up)": "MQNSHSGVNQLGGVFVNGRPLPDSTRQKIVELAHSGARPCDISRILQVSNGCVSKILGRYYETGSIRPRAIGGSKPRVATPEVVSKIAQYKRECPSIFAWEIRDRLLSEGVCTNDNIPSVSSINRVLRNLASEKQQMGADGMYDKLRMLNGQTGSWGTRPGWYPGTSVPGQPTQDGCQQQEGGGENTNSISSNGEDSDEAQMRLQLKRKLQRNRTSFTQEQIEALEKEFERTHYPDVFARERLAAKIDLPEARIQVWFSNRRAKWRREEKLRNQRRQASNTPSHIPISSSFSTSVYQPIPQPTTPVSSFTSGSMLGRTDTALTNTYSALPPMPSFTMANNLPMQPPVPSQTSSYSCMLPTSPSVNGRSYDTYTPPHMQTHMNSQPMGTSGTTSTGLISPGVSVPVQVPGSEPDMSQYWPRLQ", "assay": "ATG_Pax6_CIS: Attagene CIS-FACTORIAL HepG2 Assay for human Paired Box 6 (PAX6) (AID 2282956)", "settings": "HepG2 CIS-FACTORIAL PAX6 reporter transcription, RNA readout; actives raise or lower the signal", "experimental": "ATG_CIS is a cell-based, multiplexed-readout assay that uses HepG2, a human liver cell line, with measurements taken at 24 hours after chemical dosing in a 24-well plate.ATG_Pax6_CIS is one of 52 assay component(s) measured or calculated from the ATG_CIS assay. It is designed to make measurements of mRNA induction, a form of inducible reporter, as detected with fluorescence intensity signals by Reverse transcription polymerase chain reaction (RT-PCR) and Capillary electrophoresis technology.Data from the assay component ATG_Pax6_CIS was analyzed into 1 assay endpoint. This assay endpoint, ATG_Pax6_CIS, was analyzed with bidirectional fitting relative to DMSO as the negative control and baseline of activity. Using a type of inducible reporter, measures of mRNA for gain or loss-of-signal activity can be used to understand the reporter gene at the transcription factor-level as they relate to the gene PAX6. Furthermore, this assay endpoint can be referred to as a primary readout, because this assay has produced multiple assay endpoints where this one serves a reporter gene function. To generalize the intended target to other relatable targets, this assay endpoint is annotated to the dna binding intended target family, where the subfamily is paired box protein.\nHuman liver HepG2 cells are transiently transfected with multiple reporter transcription units (MRTUs) in 6-well plates using FuGene 6 reagent (Roche; 3 ml FuGene/1 mg DNA). The MRTU constructs are regulated by a cis-regulating element (promoter). […] A major difference between the CIS and TRANS system is that in CIS activities of endogenous TFs are measured, whereas the TRANS assay evaluates changes in activities of exogenous, chimeric NR-Gal4 proteins. […] At the end of 24 hour incubation, total RNA was isolated using TriZol reagent (Invitrogen). The isolated RNA is then reverse-transcribed using oligo(dT) primer and Mo-MLV reverse transcriptase (Invitrogen) with DNAse I (Ambion) treatment for 30 min. The one-tenth of the produced cDNA was amplified by PCR using Taq DNA polymerase (Invitrogen) and two reporter sequence-specific primers. The PCR products were fluorescently labeled by primer extension with 6-arboxyfluorescein (6-FAM) 5'-labeled reporter sequence-specific primer (2 min at 95 C, 20 s at 68 C and 10 min at 72 C) and these products were digested with 5U of HpaI (New England Biolabs) for 2h at 37 C. The fragments were purified using Qiaquick PCR columns (Qiagen), analyzed on an ABI 3130xL genetic analyzer (Applied Biosystems) with peak positions identified by using a set of X-rhodamine (ROX)-labeled MapMarker1000 molecular weight standards (BioVentures). The raw capillary electrophoresis data was processed using Attagraph software (Attagene)."}
{"smiles": "COc1ccc(CCN2CCC(Nc3nc4ccccc4n3Cc3ccc(F)cc3)CC2)cc1", "outcome": "inactive"}
{"smiles": "CC(=O)c1c(C)c([N+](=O)[O-])c(C(C)(C)C)c([N+](=O)[O-])c1C", "outcome": "inactive"}
{"smiles": "CN(C)CCOC(C)(c1ccccc1)c1ccccn1", "note": "(stereo not given)", "outcome": "inactive"}
{"smiles": "CCC(C)=O", "outcome": "inactive"}
{"smiles": "CC1(C)COCN1", "outcome": "inactive"}
{"smiles": "CCCCCCCC(=O)OCCCCCC", "outcome": "inactive"}
{"smiles": "[O-]n1ccccc1=S.[O-]n1ccccc1=S.[Zn+2]", "outcome": "inactive"}
{"smiles": "O=CCc1ccccc1", "outcome": "inactive"}
{"smiles": "IC(I)I", "outcome": "inactive"}
{"smiles": "CC(C)CCOC(=O)c1ccccc1", "outcome": "inactive"}
{"smiles": "Nc1c(Cl)cc(Cl)cc1[N+](=O)[O-]", "outcome": "inactive"}
{"smiles": "COC(=O)c1cccnc1", "outcome": "inactive"}
{"smiles": "COc1cc([C@@H]2c3cc4c(cc3[C@@H](O[C@@H]3O[C@@H]5CO[C@@H](C)O[C@H]5[C@H](O)[C@H]3O)[C@H]3COC(=O)[C@H]23)OCO4)cc(OC)c1O", "outcome": "inactive"}
{"smiles": "O=C1c2ccccc2C(=O)c2c(O)ccc(O)c21", "outcome": "inactive"}
{"smiles": "CCCCCCCCN1CCCC1=O", "AC50": "144 µM (active)"}
{"smiles": "CCCC(C)C(O)CC", "note": "(stereo not given)", "outcome": "inactive"}
{"smiles": "COC(=O)c1ccc(C)cc1C1=NC(C)(C(C)C)C(=O)N1", "note": "(stereo not given) (tested in a mixture with another compound)", "outcome": "inactive"}
{"smiles": "CCCCCCC(=O)c1ccccc1", "outcome": "inactive"}
{"smiles": "C=CC(C)(O)CCC=C(C)C", "note": "(stereo not given)", "outcome": "inactive"}
{"smiles": "COc1ccc(COC(C)=O)cc1", "outcome": "inactive"}
{"smiles": "CCC(Cl)C(Cl)C(Cl)CC(Cl)C(Cl)C(C)Cl", "note": "(stereo not given)", "outcome": "inactive"}
{"smiles": "C=C(C)C1CC=C(C)C(=O)C1", "note": "(stereo not given)", "outcome": "inactive"}
{"smiles": "CCCCCCC(CO)CCCC", "note": "(stereo not given)", "outcome": "inactive"}
{"smiles": "O=C(O)c1cccnc1C(=O)O", "outcome": "inactive"}
{"smiles": "N#Cc1cscn1", "outcome": "inactive"}
{"smiles": "COCCOC(=O)c1ccccc1C(=O)OCCOC", "outcome": "inactive"}
{"smiles": "COC(C)(C)CC(C)=O", "outcome": "inactive"}
{"smiles": "CC(C)OCCO", "outcome": "inactive"}
{"smiles": "COC(=O)c1ccc([N+](=O)[O-])cc1", "outcome": "inactive"}
{"smiles": "CCN(CCC#N)c1ccc(N=Nc2ccc([N+](=O)[O-])cc2)cc1", "outcome": "inactive"}
{"smiles": "CCCC(C)=O", "outcome": "inactive"}
{"smiles": "Nc1ccc(N)c2c1C(=O)c1ccccc1C2=O", "outcome": "inactive"}
{"smiles": "O=C1OC2(c3ccccc31)c1ccc(O)c(Br)c1Oc1c2ccc(O)c1Br", "outcome": "inactive"}
{"smiles": "Cc1ccc(C)o1", "outcome": "inactive"}
{"smiles": "N#Cc1ccc(CC(=O)c2cccc(C(F)(F)F)c2)cc1", "outcome": "inactive"}
{"smiles": "ClC(c1ccccc1)(c1ccccc1)c1ccccc1", "outcome": "inactive"}
{"smiles": "CN(C)C(=S)SC(=S)N(C)C", "outcome": "inactive"}
{"smiles": "CCCCCCOC(=O)CCC", "outcome": "inactive"}
{"smiles": "CCCCC1CCC(O)CC1", "note": "(stereo not given)", "outcome": "inactive"}
{"smiles": "CCC1CCCCC1", "outcome": "inactive"}
